Data on 40 sequences can be found in the supplement of paper PMC6555819.

The subject of the assay is VDR:RXRa (NR concentration 270 nM, RXRa partner concentration 90 nM). The assay can be described thus: PBM binding z-score (relative to random genomic background probes); higher = stronger binding; sequences stand for … in GC…GCGATTGACAGCGTAGAATGAAGG
The method, then:
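Protein-binding microarray (Agilent 4x180K custom design, double-stranded 60-nt probes: 5' GC cap, 34-nt variable region, 24-nt constant primer region; full probe sequence given). Purified or IVT nuclear receptor:RXRα heterodimers (3:1 NR:RXRα, mostly 270:90 nM) or homodimers were incubated for 1 h in PBS with 2% milk and no ligand, then detected with Alexa488 antibodies. Fluorescence from o1-orientation probes (~5 replicates averaged) was converted to z-scores against 500 random hg19 background probes. Variable regions are seed direct-repeat (DR0–DR5) sites, all their single-nucleotide variants and half-site ablations.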
With GCTAGTAGGCCATTTGGGTCACTCAATGACGGGC, the PBM binding z-score turned out to be 0.995.

In the case of GCTAGTTGCTCAGTAAAAGGTCACACACCGGTCG, the PBM binding z-score is 3.73.

Sequence CCTTTCGGGTCAAGGTTATAGCACGGGTGGTACG gave a PBM binding z-score of 3.79.

On to TAGCCTAGCTCATGGGCCAGTATACCACGCGAAC, for which the PBM binding z-score was -0.717.

CCTAGCAGGCCGGGGTCACTCAAGCATTTCGCTT displayed a PBM binding z-score of 4.94.

The sequence GGAACGAGGGCAGTCGAGTTGATAGCATGGCGAT gave a PBM binding z-score of 1.22.

CTATCAAGGTGAACAAGGTCGTTGATTACTATTC had a PBM binding z-score of 6.12.

Regarding TCTCGGAGGACACGAAAGGTCACAGCTCGACATC, the PBM binding z-score is 4.91.

In turn, GAACCAAGGTGAATAGGTCGTTGATGAGTAGGCG registered a PBM binding z-score of 0.843.

Consider CCTACTGGGGCAAAAAGGTCATTGATGCCGATAA, for which the PBM binding z-score came to 5.42.

For the sequence TCTAGTTGGCCAAAGGTCACACACTCGAAATGCG, the PBM binding z-score is 4.93.

As for TCGAGTAGGTTAGTCGGGGCAGTCAGCCAACATA, the PBM binding z-score was 0.666.

AGCTCTAGGTAAAGATAGTTCAGTGAATGCAAAT: the PBM binding z-score worked out at 0.921.

In turn, TAGCCTAGGTCATTCAGGGGCCAGTATTGAAAGC had a PBM binding z-score of 3.18.

In the case of TCTAGCAGGCCAGACGGTCACTCAAGAGGTACGG, the PBM binding z-score is -0.346.

As to AGTCTAAGTTCATCTAGGTAACGTAAGATATGCT, the PBM binding z-score amounted to 4.65.

With GCACACAGGTGAAACGCAGGTAACTCAGGGTGGC, the PBM binding z-score was -0.336.

With AGAATGAGGTTATTAAGAACAGGGAATTGCGGTC, the PBM binding z-score was found to be 1.83.

In turn, AGTTAAAGTTCACTAGGTAACGTAAGATTCAGCT showed a PBM binding z-score of 3.64.

CTCTAAAGGTCGGTTGAGGTGAGTATACGGATAA displayed a PBM binding z-score of 2.42.

Sequence TATACAGGGTCAAAGGCCAGGGTACGAATGTCGA displayed a PBM binding z-score of 4.93.

AGTCAAAGTTCACTAGGTACCGTAAGATTCAGCT returned a PBM binding z-score of 4.35.

The sequence ATATGTAGGCTACATCCGGGTCATTCAGGCTATG yielded a PBM binding z-score of 2.92.

Consider TCAGACTGGTGAAGGTAACTCAGGTACGCAGTCG, for which the PBM binding z-score came to 0.31.

As to CAAACTAGGTCACGAAAGGTCAAACTCGAATGAC, the PBM binding z-score is 7.13.

Regarding GCTGCTACGTCAACTGATGGTCAGCTAAAGCTCG, the PBM binding z-score was -0.617.

The sequence TCTAGTTGGTCAAAGGTCAGACACTCGAAATGCG registered a PBM binding z-score of 4.09.

Turning to GGAACGAGGACATTCGAGTTGATAGCATGGCGAT, the PBM binding z-score was 0.922.

The sequence TGAATGAGGGTATAAGATCAGGGAACGTTGCAAA gave a PBM binding z-score of 0.217.

For CCGACTGGGGCATAAGGTTACCGTAAGCCAGCCC, the PBM binding z-score was 0.108.

Regarding CCGACTGGGGAAAGGTTACCATAACGCACAGCCA, the PBM binding z-score amounted to 0.901.

Regarding GATACAGGGTCAGCTAAAGGCCAGAGTATGGAAA, the PBM binding z-score was found to be 3.

For the sequence CGTCACAGTTCAACTAAGGTAACGTAAAGCACGC, the PBM binding z-score turned out to be 2.92.

For the sequence ATCTCTAGGTAAGACTCAGTTCAGTCAAGAACGC, the PBM binding z-score was found to be 0.989.

Turning to CGAACGAGGGCCTGAGTTGATAGCAAATGCCGAT, the PBM binding z-score is -0.469.

The sequence CGTACAAGGTCAGAGAGGTCAGTGAATGCCGAGT displayed a PBM binding z-score of 7.46.

ACTCGGAGGACAAAGGTCAGCGCTACGCCAGTGA displayed a PBM binding z-score of 3.41.

Take ACTTACGGGTCAACCAGGTTATAGCACGCGTATA: the PBM binding z-score stood at 6.72.

The sequence TCTGCTAGGTCAGTTCGTCAGCTAACGAGCTGCC gave a PBM binding z-score of 0.144.

ACTAGTTGGTCAGCTGAAGTCACACACAATTCGG: the PBM binding z-score is -0.103.
